Source: PubChem BioAssay (NCI)
About 83,000 compounds went through this panel and 20% of them were active in at least one assay; those are over-represented in the sample as a whole.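 Cell lines were cultured in 96-well plates, exposed to a single compound concentration, and assessed for percent growth 48 hours later.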 Active and inactive are the calls of the source. Rule for the calls: active = growth percent below 10; inactive = the rest.

What was measured:
Assay in all cases: NCI-60 one-dose screen, 48 h (100 = growth as untreated, 0 = no growth, -100 = all killed)
Settings in all cases: 10 µM unless noted
SR leukemia = tested on: SR leukemia
RPMI-8226 leukemia = tested on: RPMI-8226 leukemia
OVCAR-8 ovarian = tested on: OVCAR-8 ovarian
OVCAR-5 ovarian = tested on: OVCAR-5 ovarian
OVCAR-4 ovarian = tested on: OVCAR-4 ovarian
SK-OV-3 ovarian = tested on: SK-OV-3 ovarian
IGROV1 ovarian = tested on: IGROV1 ovarian
OVCAR-3 ovarian = tested on: OVCAR-3 ovarian
HS 578T breast = tested on: HS 578T breast
NCI/ADR-RES ovarian = tested on: NCI/ADR-RES ovarian

Measured: growth

CCCCCCCCCCN1CC2CCCCC2C1 (stereo not given)
inactive: SR leukemia 12.9% | RPMI-8226 leukemia 51.6% | OVCAR-8 ovarian 94% | OVCAR-5 ovarian 66.2% | OVCAR-4 ovarian 49.1% | SK-OV-3 ovarian 83.8% | IGROV1 ovarian 90% | OVCAR-3 ovarian 77.9% | HS 578T breast 84.4% | NCI/ADR-RES ovarian 83.8%

COc1ccc2sc(-n3nc4nc5n(c(=O)c4c3N)-c3ccccc3Sc3ccccc3-5)nc2c1
inactive: SR leukemia 65.2% | RPMI-8226 leukemia 45.5% | OVCAR-8 ovarian 81.7% | OVCAR-5 ovarian 126% | OVCAR-4 ovarian 66.4% | SK-OV-3 ovarian 91.8% | IGROV1 ovarian 67.9% | OVCAR-3 ovarian 76.6% | HS 578T breast 90.6% | NCI/ADR-RES ovarian 74%

COc1cc(OC)c2c(=O)cc(-c3ccccc3)oc2c1
active: IGROV1 ovarian 7.82%
inactive: SR leukemia 31.3% | RPMI-8226 leukemia 77.6% | OVCAR-8 ovarian 103% | OVCAR-5 ovarian 93.7% | OVCAR-4 ovarian 105% | SK-OV-3 ovarian 105% | OVCAR-3 ovarian 104% | HS 578T breast 113% | NCI/ADR-RES ovarian 109%

Cc1ccc(NCc2cn(-c3ccc(C(=O)O)cc3)nc2-c2ccc(C(=O)O)cc2)cc1
inactive: SR leukemia 103% | RPMI-8226 leukemia 109% | OVCAR-8 ovarian 97.8% | OVCAR-5 ovarian 106% | OVCAR-4 ovarian 109% | SK-OV-3 ovarian 102% | IGROV1 ovarian 107% | OVCAR-3 ovarian 101% | HS 578T breast 101% | NCI/ADR-RES ovarian 102%

CCC(C)C1NC(=O)C(CCCCN)NC(=O)C(CCCCN)NC(=O)C(CC(C)C)NC(=O)C(CCCCN)NC(=O)C(C(C)CC)NC(=O)C(C(C)C)NC(=O)C(C(C)CC)NC(=O)C(CCCCN)NC(=O)C(CCCCN)NC(=O)C(C)NC(=O)C(CCCCN)NC(=O)C(CC(C)C)NC1=O (stereo not given)
active: SR leukemia 2.93% | RPMI-8226 leukemia -17.4%
inactive: OVCAR-8 ovarian 12.4% | OVCAR-5 ovarian 67.3% | OVCAR-4 ovarian 23.2% | SK-OV-3 ovarian 26.1% | IGROV1 ovarian 24.4% | OVCAR-3 ovarian 10.6% | HS 578T breast 53% | NCI/ADR-RES ovarian 58.7%

Cc1nc(NC(=O)NC2CCCCC2)sc1C(=O)NN
inactive: SR leukemia 131% | RPMI-8226 leukemia 112% | OVCAR-8 ovarian 102% | OVCAR-5 ovarian 102% | OVCAR-4 ovarian 109% | SK-OV-3 ovarian 116% | IGROV1 ovarian 72.2% | OVCAR-3 ovarian 99.5% | HS 578T breast 105% | NCI/ADR-RES ovarian 118%

NCCCOc1cc(Cl)ccc1NC(=O)c1cc2ccccc2cc1OCCCN
active: SR leukemia -38.9% | RPMI-8226 leukemia -43.9% | OVCAR-8 ovarian -73.3% | OVCAR-5 ovarian -72.3% | OVCAR-4 ovarian -70.6% | SK-OV-3 ovarian -42.4% | IGROV1 ovarian -43.5% | OVCAR-3 ovarian -86.9% | HS 578T breast -56.4%
inactive: NCI/ADR-RES ovarian 57.2%

Cc1c(Cc2ccccc2)c(=O)oc2c(C)c(OCC(=O)n3nc(C#N)cc3N)ccc12
inactive: SR leukemia 90.3% | RPMI-8226 leukemia 100% | OVCAR-8 ovarian 102% | OVCAR-5 ovarian 104% | OVCAR-4 ovarian 93% | SK-OV-3 ovarian 93.8% | IGROV1 ovarian 103% | OVCAR-3 ovarian 104% | HS 578T breast 99.2% | NCI/ADR-RES ovarian 102%

CC([C@H]1CCC2C3CCC4C[C@@H](N)CC[C@]4(C)C3CC[C@@]21C)N(C)C (stereo not given in full)
inactive: SR leukemia 18.5% | RPMI-8226 leukemia 58.7% | OVCAR-8 ovarian 85.7% | OVCAR-5 ovarian 98.5% | OVCAR-4 ovarian 38.4% | SK-OV-3 ovarian 91.1% | IGROV1 ovarian 53.1% | OVCAR-3 ovarian 71.5% | HS 578T breast 79.1% | NCI/ADR-RES ovarian 81.5%

CC(=O)N1CCN(CCNC(=O)n2cc(-c3ccncc3)c(-c3ccc(O)c(Cl)c3)n2)CC1
inactive: SR leukemia 85% | RPMI-8226 leukemia 102% | OVCAR-8 ovarian 106% | OVCAR-5 ovarian 114% | OVCAR-4 ovarian 127% | SK-OV-3 ovarian 104% | IGROV1 ovarian 127% | OVCAR-3 ovarian 112% | HS 578T breast 139% | NCI/ADR-RES ovarian 107%

COc1ccc(-c2nc(SCC(C)C)nc(Nc3ccc(C(=O)O)cc3)c2C#N)cc1
inactive: SR leukemia 82.5% | RPMI-8226 leukemia 60.8% | OVCAR-8 ovarian 97.1% | OVCAR-5 ovarian 104% | OVCAR-4 ovarian 87.1% | SK-OV-3 ovarian 113% | IGROV1 ovarian 109% | OVCAR-3 ovarian 86.6% | HS 578T breast 99.1% | NCI/ADR-RES ovarian 94.6%

[2H]c1nc(=Nc2cc(NC(=O)C=C)c(N(C)CCN(C)C)cc2OC)[nH]c(-c2cn(C([2H])([2H])[2H])c3ccccc23)c1[2H]
inactive: RPMI-8226 leukemia 19% | OVCAR-8 ovarian 53.3% | OVCAR-5 ovarian 54.2% | OVCAR-4 ovarian 57.6% | IGROV1 ovarian 19.1% | OVCAR-3 ovarian 50.6% | HS 578T breast 63.7% | NCI/ADR-RES ovarian 39.1%
active: SR leukemia -13.7% | SK-OV-3 ovarian 3.49%

CCCCCc1ccnc(CC(=O)c2ccc(OC)cc2)c1
inactive: SR leukemia 91.5% | RPMI-8226 leukemia 76.7% | OVCAR-8 ovarian 86.1% | OVCAR-5 ovarian 89.7% | OVCAR-4 ovarian 76.5% | SK-OV-3 ovarian 92.5% | IGROV1 ovarian 108% | OVCAR-3 ovarian 93.7% | HS 578T breast 107% | NCI/ADR-RES ovarian 108%
